Assay outcomes as filed in PubChem BioAssay.
HP1b binding inh: HTS for Inhibitors of HP1-beta Chromodomain Interactions with Methylated Histone Tails; AlphaScreen HP1-beta / biotin-H3K9me3 peptide binding; Potency, µM (titrated, usually from 114 µM), actives largely listed as inhibitors; Chromobox protein homolog 1 (Homo sapiens), P83916; 390,000 tested, 0.56% active; further: nearly all actives have a fitted effect of over 70% in size
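AlphaScreen: HP1-beta (50 nM) preformed 30 min with biotin-H3(1-18)K9me3 peptide (50 nM) in PBS pH 7.4, 0.01% Tween-20. Compound added for 30 min at RT, then streptavidin donor/nickel chelate acceptor beads (10 ug/mL) for 30 min.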
JMJD2A Tudor inh: qHTS Assay for Inhibitors of JMJD2A-Tudor Domain. 390,000 tested, 4.4% active. Lysine-specific demethylase 4A (Homo sapiens), O75164. Potency, µM (highest dose often 114 µM), hits mostly inhibitors. AlphaScreen JMJD2A-Tudor / H3K4me3 peptide binding; further: nearly all actives have a fitted effect of over 50% in size
PLK1 PBD block: qHTS for Inhibitors of PLK1-PDB (polo-like kinase 1 - polo-box domain): Primary Screen. Serine/threonine-protein kinase PLK1 (Homo sapiens), P53350. Plk1 PBD binding of FITC phosphopeptide, fluorescence polarization. Potency, µM, actives largely listed as inhibitors. 360,000 tested, 2.8% active. AID 720504, 2013; further: series mostly up to about 57 µM; nearly all actives have a fitted effect of over 65% in size
BAZ2B block: qHTS Assay for Inhibitors of BAZ2B; AlphaScreen BAZ2B-H3K14Ac peptide displacement; Potency, µM (series often up to 114 µM), actives largely listed as inhibitors; 360,000 tested, 4.4% active; further: nearly all actives have a fitted effect of over 60% in size
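In this displacement format the biotinylated H3(5-23) peptide acetylated at Lys14 serves as ligand at 50 nM, with BAZ2B at 50 nM in PBS pH 7.4 containing 0.01% Tween-20. Donor and acceptor beads are 10 ug/mL final.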
Sfp PPTase inh: qHTS Assay for Inhibitors of Bacillus subtilis Sfp phosphopantetheinyl transferase (PPTase); 310,000 tested, 3.5% active; 4'-phosphopantetheinyl transferase ffp (Bacillus subtilis), Q9F4F7; Potency, µM, most hits filed as inhibitors; Biochemical Sfp PPTase activity, qHTS; AID 1490, 2009;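 further: the enzyme is Sfp with the accession as filed and its product quenches rhodamine fluorescence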
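Sfp 15 nM + cpd, 15 min RT; start w/ rhodamine-CoA 5 uM, BHQ-2-YbbR 12.5 uM (final); 50 mM Hepes pH 7.6, 10 mM MgCl2, 0.01% NP-40, 0.01% BSA; read 525/598 nm at 0 and 30 min.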
G9a block: qHTS Assay for Inhibitors of Histone Lysine Methyltransferase G9a; Histone-lysine N-methyltransferase EHMT2 (Homo sapiens), Q96KQ7; G9a H3K9 monomethylation, AlphaScreen, 2 h; Potency, µM (highest dose often 102 µM), usual class: inhibitors; 350,000 tested, 8.8% active; AID 504332, 2011; further: nearly all actives have a fitted effect of over 75% in size
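Quantitative HTS format: methyltransferase activity on a biotin-tagged H3K9 peptide is measured by AlphaScreen, using a rabbit anti-monomethyl-H3K9 antibody with streptavidin donor and anti-IgG acceptor beads. Final levels are 20 nM enzyme, 500 nM peptide, 20 uM SAM; 2 h RT.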
Of the large screens only hits and unclear results are named; the others gave an inactive call. An excerpt weighted towards active compounds, which were near 12% of everything screened. The call rests on the fitted dose curve; in most records, active means well fitted curve in the direction sought with a large enough effect; inconclusive means small, poorly fitted or top-dose-only effect, or another doubt; inactive means no such curve, though single readings can be large; an effect the other way counts as inactive or inconclusive.

COc1ccc(OC)c(Nc2nc(NCCO)c3ccccc3n2)c1	JMJD2A Tudor inh 45µM, BAZ2B block 50µM (no result: G9a block)
O=C1NC(=S)SC1=Cc1ccc(Cl)cc1	JMJD2A Tudor inh inconclusive, PLK1 PBD block inconclusive (no result: BAZ2B block, Sfp PPTase inh, G9a block)
COc1ccc(CN2C(=O)CN=C2Nc2cccc(C)c2C)cc1	BAZ2B block inconclusive, G9a block 56µM
CN(C)CCN1C(=O)C(O)=C(C(=O)c2cc3ccccc3o2)C1c1ccc(N(C)C)cc1 (centres undefined)	JMJD2A Tudor inh inconclusive, BAZ2B block inconclusive, G9a block 50µM
COc1cccc(/C(O)=C/C(=O)C(=O)Nc2ccc(S(=O)(=O)NC(C)=O)cc2)c1	JMJD2A Tudor inh 8.9µM, BAZ2B block inconclusive, G9a block 10µM
C/C=C/C=C/C(=O)N1CC2(CC(c3cccc(NC(=O)CCCCC)c3)=NO2)C[C@H]1C(N)=O (some centres undefined)	Sfp PPTase inh 22µM, G9a block inconclusive
CCN1C(=O)/C(=C2\SC(=S)N(NC(=O)c3cccnc3)C2=O)c2ccccc21	JMJD2A Tudor inh inconclusive, BAZ2B block inconclusive, G9a block 40µM
Cn1c(=O)n(C)c2cc(NS(=O)(=O)c3ccccc3)c(NCc3ccccc3)cc21	HP1b binding inh inconclusive, JMJD2A Tudor inh inconclusive, BAZ2B block 50µM, G9a block 11µM (no result: PLK1 PBD block, Sfp PPTase inh)
COc1ccc2oc(=O)c(C(=O)NCc3ccccc3)cc2c1	none
O=C(NCc1ccco1)c1ccc(C(=O)NCc2ccco2)s1	PLK1 PBD block 11µM
CCC1(C)NC(C(=O)O)Cc2c1[nH]c1ccccc21 (centres undefined)	G9a block inconclusive
C/C(=N\NC(=O)c1cnccn1)c1ccc([N+](=O)[O-])cc1	JMJD2A Tudor inh 22µM
O=C(O)c1ccc(S(=O)(=O)Nc2cccc(CP(=O)(c3ccccc3)c3ccccc3)c2)cc1	G9a block inconclusive
CCOc1cc(-c2nnc(SCC(=O)NCc3ccc(C)cc3)nc2-c2ccc(OC)c(OCC)c2)ccc1OC	BAZ2B block 56µM, G9a block 10µM (no result: PLK1 PBD block, Sfp PPTase inh)
CCc1ccc(CN2CCN(c3ncccn3)CC2)cc1	JMJD2A Tudor inh 20µM, BAZ2B block 50µM, Sfp PPTase inh inconclusive
O=C(C1CCCN(S(=O)(=O)c2cccc3cccnc23)C1)N1CCc2ccccc21 (centres undefined)	G9a block 44.7µM
CC(C)(C)OC(=O)NCCc1n[nH]c(=S)o1	JMJD2A Tudor inh inconclusive, Sfp PPTase inh 79µM (no result: G9a block)
COc1ccccc1-c1c(C)nn2c(N3CCN(c4ccccc4)CC3)cc(C)nc12	none (no result: PLK1 PBD block, Sfp PPTase inh)
Cc1ccc(NC(=O)CSc2n[nH]c(C)c2[N+](=O)[O-])cc1	none
CCOC(=O)CSc1nc2sc3c(c2c(=O)n1CC)CCCC3	G9a block inconclusive (no result: PLK1 PBD block, Sfp PPTase inh)
C=CCOc1c(Cl)cc(CNCCCN2CCOCC2)cc1OC	JMJD2A Tudor inh inconclusive, PLK1 PBD block 21µM, G9a block inconclusive
CC(C)C[C@@H](CC(=O)N[C@H](CC(=O)N[C@@H]1CCNC[C@H]1C(=O)N[C@H](CC(=O)N[C@@H](CCC(=O)O)CC(=O)O)CC(C)C)C(C)C)NC(=O)[C@@H]1CNCC[C@H]1N	none (no result: HP1b binding inh, JMJD2A Tudor inh, PLK1 PBD block, BAZ2B block, G9a block)
COc1cc(/C=C2\SC(=S)N(NC(=O)c3ccc(O)cc3)C2=O)ccc1O	HP1b binding inh 56µM, JMJD2A Tudor inh inconclusive, BAZ2B block 40µM
Cc1nc2c(c(=O)n1Cc1ccccc1Cl)c1nc3ccccc3nc1n2Cc1ccco1	Sfp PPTase inh 2.82µM, G9a block inconclusive (no result: HP1b binding inh, JMJD2A Tudor inh, PLK1 PBD block)
Cc1cc(C)cc(NC(=O)C(=O)NCCCN2CCOCC2)c1	none
O=C(Nc1ccc(F)cc1)N1CCN(c2ncccn2)CC1	none
O=C(CSc1nnnn1-c1cccc2c1CCCC2)N1CCCC1	HP1b binding inh inconclusive, PLK1 PBD block 4.7µM, Sfp PPTase inh inconclusive
COc1ccccc1NC(=O)C(O)C(O)C(=O)Nc1ccccc1OC (centres undefined)	PLK1 PBD block inconclusive
COc1cc(C2Nc3cccc4cccc(c34)N2)cc(OC)c1O	HP1b binding inh inconclusive, JMJD2A Tudor inh inconclusive, PLK1 PBD block inconclusive, BAZ2B block inconclusive, Sfp PPTase inh 50.1µM, G9a block 7.94µM
CN(C)c1ccc(C=c2c3ccccc3n3c2cc(-c2ccc(Cl)cc2)[n+]3C)cc1	HP1b binding inh 12.6µM, JMJD2A Tudor inh 44.7µM, PLK1 PBD block 29.9µM (no result: BAZ2B block, Sfp PPTase inh, G9a block)
O=C(CNc1ccccc1)NNC1=NCCC1	PLK1 PBD block inconclusive, BAZ2B block inconclusive, Sfp PPTase inh inconclusive, G9a block 10µM
OCCN(Cc1ccccc1)Cc1ccccc1O	HP1b binding inh 79µM, JMJD2A Tudor inh inconclusive, BAZ2B block 56µM, G9a block 10µM
COc1ccc2nc(SCC(=O)C(C)(C)C)[nH]c2c1	Sfp PPTase inh 40µM, G9a block 56µM
N#Cc1cccc(NC(=O)Cn2c3[n+](c4ccc(C(F)(F)F)cc42)CCCCC3)c1	G9a block 8.9µM
Cc1ccc(S(=O)(=O)Nc2ccc3c(c2)c2c(n3S(=O)(=O)c3ccc(C)cc3)CCCC2=O)cc1	none
COc1ccccc1/C=C/CN1CC(C)OC(C)C1 (centres undefined)	HP1b binding inh inconclusive, JMJD2A Tudor inh 3.2µM, BAZ2B block 45µM, G9a block inconclusive
COc1ccc(NC(=O)c2nc[nH]c2C(=O)NCCCCCNC(=O)OC(C)(C)C)cc1	BAZ2B block inconclusive (no result: HP1b binding inh, JMJD2A Tudor inh, PLK1 PBD block, Sfp PPTase inh)
CCC(C)n1cnc2c(c1=O)c1nc3ccccc3nc1n2Cc1ccc(OC)cc1 (centres undefined)	none
CCOC(=O)N1CCN(C(=O)CSCc2ccccc2)CC1	none
CCCCNC(=O)CNC(=S)N(Cc1ccc(C)cc1)Cc1ccco1	Sfp PPTase inh 56µM, G9a block 28µM
O=C(CNC(=O)C12CC3CC(CC(C3)C1)C2)N/N=C\c1ccccn1	none
O=C(/C=C/c1ccco1)NCCc1ccccc1	G9a block 45µM
O=C(Nc1cc(C(F)(F)F)ccc1Cl)C(O)Cc1ccccc1 (centres undefined)	none (no result: HP1b binding inh, PLK1 PBD block, BAZ2B block, Sfp PPTase inh, G9a block)
CCO/C(C)=N/n1c2nc3ccccc3nc2c2c(=O)n(Cc3ccccc3Cl)c(C)nc21	none
COc1cc(CNCCc2c[nH]c3ccccc23)ccc1OCc1ccccc1F	HP1b binding inh inconclusive, JMJD2A Tudor inh 40µM, BAZ2B block 35µM, Sfp PPTase inh inconclusive
CCS(=O)(=O)n1c(Cc2cccs2)nc2ccccc21	none (no result: Sfp PPTase inh)
c1ccc(SCc2nc3ccccc3s2)nc1	PLK1 PBD block 19µM, Sfp PPTase inh inconclusive, G9a block 35µM
